# Rows were chosen to be rich in hits. Some 8% of all compounds tested hit in one or more screens of this group.
# KB-3-1 cytotox: qHTS assay for MDR1-selective chemotherapeutics: Primary screen using the parental adenocarcinoma cell KB-3-1. KB-3-1 viability, CellTiter-Glo ATP luminescence, 72 h. Potency, µM (doses to about 46.1 µM), actives largely listed as cytotoxic. 1.4% of 400,000 active. AID 1347075, 2019; note: % is set by controls: 0 for no effect and ±100 for the full control effect; nearly all actives have a fitted effect of over 60% in size
#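 Screening of KB-3-1 cells (DMEM, 10% FBS, phenol-red free) ran from lowest to highest compound concentration; after 72 h at 37 °C viability was read luminescently and curves fitted.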
# HT1080 IDH1KD tx: qHTS for induction of synthetic lethality in tumor cells producing 2HG: qHTS for the HT-1080-IDH1KD cell line; HT-1080 IDH1 knockdown viability, ATP luminescence, 48 h; Potency, µM (series often up to 46.1 µM), for inactives: at the top dose activity, negative = toxicity, usual class: cytotoxic; 2% of 360,000 active; AID 686971, 2013;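 note: 0% = DMSO wells and -100% = cell-free medium wells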
#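 Knockdown cells (IDH1KD HT-1080) received compounds 2 h after plating at 750 cells/well and were kept 48 h at 37 °C in 5% FBS RPMI. A CellTiter-Glo luminescence read gave % activity for curve fitting.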
# MCF10A rerep: A quantitative high throughput screen for small molecules that induce DNA re-replication in MCF 10a normal breast cells. MCF 10A DNA re-replication, Hoechst nuclear intensity, 48 h. AID 624296, 2012. Potency, µM (series often up to 46.1 µM), for inactives: at the top dose activity, positive = re-replication, usual class: activators. 2.9% of 350,000 active; note: % of control where 0% means no effect; nearly all actives have a fitted effect of over 50% in size
# SW480 rerep: A quantitative high throughput screen for small molecules that induce DNA re-replication in SW480 colon adenocarcinoma cells; SW480 DNA re-replication, Hoechst DNA content imaging, 48 h; Potency, µM (titrated, usually from 46.1 µM), for the others: at the highest dose re-replication activation, hits mostly activators; 1.8% of 340,000 active; note: % of control where 0% means no effect; nearly all actives have a fitted effect of over 55% in size
#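 Image-based DNA-content assay: after two days of treatment, nuclei were labelled with the DNA dye Hoechst and imaged, and hits were compounds raising the count of nuclei showing high fluorescence intensity.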
# KB-V1 MDR tox: qHTS assay for MDR1-selective chemotherapeutics: Primary screen using the drug-selected MDR subline cells KB-V1 | Potency, µM (series often up to 46.1 µM), usual class: cytotoxic | 3.4% of 400,000 active | AID 1347076, 2019 | KB-V1 MDR cells viability, CellTiter-Glo, 72 h; note: % is set by controls: 0 for no effect and ±100 for the full control effect; nearly all actives have a fitted effect of over 60% in size
#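 Cytotoxicity via CellTiter-Glo luminescence after 72 h compound exposure at 37 degrees C. Cells: drug-selected KB-V1 line, DMEM phenol-red free plus 10% FBS. Compounds tested at multiple concentrations; normalized data fitted to concentration-effect curves.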
# HT1080NT lethal: qHTS for induction of synthetic lethality in tumor cells producing 2HG: qHTS for the HT-1080-NT fibrosarcoma cell line; HT-1080-NT fibrosarcoma viability, CellTiter-Glo ATP luminescence, 48 h; Potency, µM (doses to about 46.1 µM), for the others: at the top dose activity, negative = less viability, usual class: cytotoxic; 1.6% of 360,000 active; AID 686970, 2013;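 note: NT is the 2HG producing partner of a matched IDH1 knockdown line; 0% = DMSO-treated cells and -100% = media-only wells without cells; nearly all actives have a fitted effect of over 55% in size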
#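 A 48-hour cytotoxicity screen used HT-1080-NT cells plated 2 hours before compound delivery. ATP-based CellTiter-Glo luminescence measured viability, normalized to DMSO and no-cell controls.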
# * = called active by the depositor; i = inactive; ? = inconclusive; nt = no result shown; [ ] = another dose, or the depositor's remark. Calls come from the whole dose curve; as a rule, active = well fitted curve in the direction sought with a large enough effect; inconclusive = small, poorly fitted or top-dose-only effect, or another doubt; inactive = no such curve, though single readings can be large; an effect the other way counts as inactive or inconclusive. Potency is the fitted concentration of half-maximal effect.
SMILES,KB-3-1 cytotox,HT1080 IDH1KD tx,MCF10A rerep,SW480 rerep,KB-V1 MDR tox,HT1080NT lethal
COc1ccccc1C(=O)/C=C/c1ccc(N2CCCCC2)c([N+](=O)[O-])c1,?,?,6.5µM*,18µM*,10µM*,?
COc1ccc(NC(=O)CC2NCCNC2=O)c(OC)c1 (stereo not given),i,nt,nt,nt,i,nt
O=c1c2c3c(sc2n(Cc2cc(=O)n4ccccc4n2)c(=O)n1-c1ccccc1)CCC3,i,nt,nt,nt,i,nt
CC(C)c1c(C(=O)N/N=C/c2ccccc2OCc2c(F)cccc2Cl)nnn1-c1nonc1N,i,?,?,9.2µM*,16µM*,-20%
COc1ccc(OC)c(N2C(=O)CC(Cc3ccc(Cl)cc3)C2=O)c1 (stereo not given),i,-1%,-2%,-2%,i,2%
C=C1CCC[C@]2(C)C[C@H]3OC(=O)C(CN4CCOCC4)[C@H]3C[C@@H]12 (stereo not given in full),i,-27%,-8%,?,i,-22%
Fc1ccc(CNC(=S)Nc2cccc(Cl)c2)cc1,i,-26%,16µM*,5%,i,?
CCC(c1nnnn1-c1ccc2c(c1)OCCO2)N1CCN(c2ccc(OC)cc2)CC1 (stereo not given),?,-29%,nt,nt,16µM*,-2%
COCCNC(=O)C1CCN(S(=O)(=O)c2ccc3c(c2)CCCN3C(C)=O)CC1,i,nt,nt,nt,?,nt
Cc1c(C(=O)N(C)CCOc2ccccc2)oc2c(Cl)cccc12,i,12%,?,0%,21µM*,3%
COc1cccc2cc(C(=O)N(Cc3cccs3)Cc3cccs3)c(=O)oc12,i,nt,nt,nt,i,nt
Cc1ccc(SCCC(=O)Nc2ccccc2C(=O)NC(C)C)cc1,i,1%,-16%,?,2.9µM*,-7%
CCN(C(=O)c1cccc(Br)c1)c1ccccc1,i,-2%,2%,-2%,i,-7%
Cc1ccccc1Oc1cc(-n2ncc(Cl)c(Cl)c2=O)ncn1,15µM*,7.3µM*,0.73µM*,?,i,13µM*
CCCC1CCC(=NNC(=O)CNc2ccc(OC)cc2)CC1 (stereo not given),i,-6%,-71%,15µM*,i,-4%
Oc1cccnc1SCc1ccccc1,i,1%,-2%,-2%,i,1%
CCCCCCCCN1[C@@H](CC(=O)OC)c2cc(F)ccc2S1(=O)=O,i,-3%,8%,5%,?,7%
Cc1[nH]c2ccccc2c1/C=N/Nc1ccc([N+](=O)[O-])cc1,i,?,11%,-5%,i,9.2µM*
C[C@H](CO)N1C[C@H](C)[C@@H](CN(C)S(C)(=O)=O)Oc2c(NC(=O)Cc3ccccc3)cccc2C1=O,i,-4%,-4%,0.12µM*,i,-27%
CCCCCC(=O)N1C[C@@H](O)[C@H](n2cc(-c3ccc(F)cc3)nn2)C[C@@H]1c1ccc(Cl)cc1,?,?,nt,nt,?,-24%
Cc1nnc(N2CCOCC2)c2nn(-c3cccc(Cl)c3)c(C)c12,i,1%,-1%,-6%,3.7µM*,-3%
O=C(N/N=C\c1c(O)ccc2ccccc12)c1cncc(Br)c1,2.9µM*,1µM*,15µM*,?,?,?
O=C(NCCCn1ccnc1)c1ccc(Br)cc1,i,0%,1%,-7%,i,-1%
CCc1n[nH]c(=S)n1/N=C/c1ccccn1,i,8%,-6%,0%,i,29%
COc1ccc(NC(=O)c2ccc([N+](=O)[O-])o2)cc1,8.2µM*,?,16µM*,2.6µM*,?,-4%
SMILES,KB-3-1 cytotox,HT1080 IDH1KD tx,MCF10A rerep,SW480 rerep,KB-V1 MDR tox,HT1080NT lethal
CCc1ccc(C(=O)/C=C/c2ccc([N+](=O)[O-])o2)cc1,?,-25%,8.9µM*,9%[9.22 µM],?,-29%
O=[N+]([O-])c1cc(Cl)c2cccnc2c1O,?,?,2.6µM*,?,?,?
Cc1cccc(N2CCN(C(=O)c3sc4nc5n(c(=O)c4c3C)CCC5)CC2C)c1 (stereo not given),i,nt,nt,nt,i,nt
O=C(NNS(=O)(=O)c1ccccc1[N+](=O)[O-])c1cccc(Cl)c1,i,12%,1%,0.52µM*,i,15%
COc1cc(-c2nnc(-c3cccs3)o2)cc(OC)c1OC,i,9%,21%,-2%,?,17%
OC1(c2cccc(C(F)(F)F)c2)CCN(c2ncnc3c2[nH]c2ccc(F)cc23)CC1,i,18µM*,?,?,i,23µM*
CCCCCCCCCCCCCCC[C@H](O)[C@H](N)CO,i,nt,?,17%,i,nt
CCCOc1ccc(-c2nc3ccc(Br)cc3c(=O)o2)cc1,i,nt,nt,nt,i,nt
c1ccc2c(N3CCCCCC3)nc(-c3ccncc3)nc2c1,i,?,?,0%,18µM*,-5%
Cc1ccc(C(=O)N2CCC(N3CCN(Cc4ccc(F)cc4)C(=O)C3=O)CC2)cc1,i,nt,nt,nt,i,nt
O=C(/C=C/c1ccccc1Cl)c1ccc[nH]1,?,?,?,4.6µM*,i,?

# Source: PubChem (National Center for Advancing Translational Sciences (NCATS))
